Assay [1] in a line: Nuclear factor erythroid 2-related factor 2/antioxidant responsive element (Nrf2/ARE) small molecule agonists: qHTS cell viability counter screen in human keratinocytes (AID 1919968; active means well fitted curve in the direction sought with a large enough effect in the repeat runs; an effect the other way counts as inactive or inconclusive; further: nearly all actives have a fitted effect of over 55% in size; further: potency means the concentration at half of the fitted maximal effect). Summed up:
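After a 5 h attachment period, ARE-reporter keratinocytes were dosed with compounds in DMSO and then cultured 23 h at 37 C. Cell viability came from CellTiter-Fluor signal read after a further 1 h.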
A general note: Quantitative high-throughput screening tests each substance at several concentrations.

Assay [2] addresses Gonadotropin-releasing hormone receptor (Homo sapiens) (UniProt P30968). Nature of the assay: Human gonadotropin-releasing hormone receptor (GnRHR) small molecule agonists, calcium flux assay in GnRHR-HEK293 cells (AID 1920063). Further: nearly all actives have a fitted effect of over 35% in size. Summed up: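 We seeded human GnRHR-expressing HEK293 cells for 18 hours, loaded them with calcium dye for an hour at 37 C, added test compounds, and recorded fluorescence intensity kinetically for three minutes.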
In general terms: A change in cytosolic calcium serves as a functional read-out for many receptors and channels.

Assay [3] deals with KiSS-1 receptor (Homo sapiens) (UniProt Q969F8). Nature of the assay: Human kisspeptin (KISS1R) small molecule agonists, calcium flux assay in KISS1R-HEK293 cells (AID 1920064; active means well fitted curve in the direction sought with a large enough effect in the repeat runs; an effect the other way counts as inactive or inconclusive). Summed up:
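Kinetic calcium assay, 1 s sampling over 3 min at Ex/Em 480/540, in HEK293 cells engineered with human KISS1R; compounds delivered in DMSO after 1 h dye loading.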

The nature of assay [4]: G protein-coupled receptor (GPCR) small molecule agonists, calcium flux assay: HEK293 wild type cell line counter screen (AID 1920065). The essentials:
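Calcium-sensitive dye, loaded 1 h at 37 C into cells cultured 18 h, reports compound-evoked calcium release as fluorescence (Ex/Em 480/540), measured over 3 min. Agonist mode; 15-point titrations, triplicate.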

A short description of assay [5]: p53 small molecule agonists, cell-based qHTS assay with human liver microsomes: qHTS cell viability counter screen (AID 1963579). Further: nearly all actives have a fitted effect of over 45% in size. Summed up: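 Seed p53RE-bla cells at 4,000 per well; incubate 5 h at 37 C; add compound, human liver microsomes and NADPH; incubate 16 h at 37 C; add CellTiter-Glo; after 30 min at room temperature, read luminescence.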
The nature of assay [6]: p53 small molecule agonists, cell-based qHTS assay with rat liver microsomes: qHTS cell viability counter screen (AID 1963580). Further: nearly all actives have a fitted effect of over 45% in size. Summed up:
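p53RE-bla HCT-116 cells were exposed 16 h at 37 C to compounds with rat liver microsomes (0.5 mg/mL) and NADPH (0.5 mg/mL). Viability was measured in the same wells as ATP content by CellTiter-Glo luminescence.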

Assay [7] in a line: p53 small molecule agonists, cell-based qHTS assay: qHTS cell viability counter screen (AID 1963581). Further: nearly all actives have a fitted effect of over 45% in size. Summed up: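 Following 5 h attachment, HCT-116 p53RE-bla cells took up compound for 16 h at 37 C; the reporter was read with B/G FRET substrate (2 h RT), and viability then via CellTiter-Glo ATP luminescence.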
Assay [8] can be described thus: p53 small molecule agonists, cell-based qHTS assay (AID 1963582; active means well fitted activation curve with a large enough effect in the signal ratio in the repeat runs, not every such curve was filed as active; the % refers to the signal ratio). The essentials:
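In this cell-based concentration-response screen, a p53 response element drives beta-lactamase; cells received DMSO-borne compounds after 5 h culture and were incubated a further 16 h before FRET substrate development.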

For assay [9], the target named is 5-hydroxytryptamine receptor 2A (Homo sapiens) (UniProt P28223). Nature of the assay: 5-hydroxytryptamine receptor 2A (HTR2A) small molecule antagonists, cell-based qHTS assay (AID 1963586). Further: nearly all actives have a fitted effect of over 45% in size. Summed up:
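Antagonist-mode intracellular calcium assay: DOI (4 nM) added after 5 min compound pre-incubation at room temperature to dye-loaded HTR2A-CHO cells. Fluorescence followed for 3 min, sampled every second.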

The target is the same in assay [10]. Nature of the assay: 5-hydroxytryptamine receptor 2A (HTR2A) small molecule agonists, cell-based qHTS assay (AID 1963587). Further: nearly all actives have a fitted effect of over 30% in size. The essentials:
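CHO cells stably expressing human HTR2A, plated 18 h, loaded with calcium dye 1 h at 37 C. Agonist mode: compounds added and intracellular calcium fluorescence recorded kinetically for 2 min at 1 sec intervals.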

The target in assay [11] is Muscarinic acetylcholine receptor M1 (Homo sapiens) (UniProt P11229). Nature of the assay: Cholinergic receptor muscarinic 1 (CHRM1) small molecule antagonists, cell-based qHTS assay (AID 1963588). Further: nearly all actives have a fitted effect of over 40% in size. The essentials: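 CHRM1-CHO calcium-flux assay, antagonist mode. Cells were seeded 18 h, dye-loaded 1 h at 37 C and given compound for 5 min at RT, then acetylcholine was added at 50nM. FDSS fluorescence was read 3 min; 15 concentrations, three runs.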
Sequence of Muscarinic acetylcholine receptor M1 (Homo sapiens) (P11229 whole entry, looked up): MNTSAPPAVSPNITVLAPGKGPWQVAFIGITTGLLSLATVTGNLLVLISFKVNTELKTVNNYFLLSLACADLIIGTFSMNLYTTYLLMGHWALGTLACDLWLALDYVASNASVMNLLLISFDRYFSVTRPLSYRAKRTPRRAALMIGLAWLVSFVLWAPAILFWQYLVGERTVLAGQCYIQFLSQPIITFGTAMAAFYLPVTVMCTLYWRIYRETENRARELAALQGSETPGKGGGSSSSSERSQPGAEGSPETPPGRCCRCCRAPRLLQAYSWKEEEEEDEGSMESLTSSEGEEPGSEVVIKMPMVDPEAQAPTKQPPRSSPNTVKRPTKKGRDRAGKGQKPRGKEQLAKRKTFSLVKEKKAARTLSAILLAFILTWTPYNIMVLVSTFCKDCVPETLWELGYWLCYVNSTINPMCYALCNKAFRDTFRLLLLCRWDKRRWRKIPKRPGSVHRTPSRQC

For assay [12] the target is unchanged. Nature of the assay: Cholinergic receptor muscarinic 1 (CHRM1) small molecule agonists, cell-based qHTS assay (AID 1963589). Further: nearly all actives have a fitted effect of over 35% in size. Summed up:
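Measures agonist-induced intracellular calcium rise. Stable human CHRM1 CHO line, 1 h dye load at 37 C, compounds from DMSO, kinetic fluorescence read.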

The target in assay [13] is Beta-2 adrenergic receptor (Homo sapiens) (UniProt P07550). Nature of the assay: Adrenergic beta2 receptor (ADRB2) small molecule antagonists, cell-based qHTS assay (AID 1963592). Further: series mostly up to about 92 µM; nearly all actives have a fitted effect of over 50% in size. Summed up:
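Cells (CHO, stable ADRB2 overexpression) incubated 18-20hr at 37C; compounds added from DMSO; agonist mix (1nM isoproterenol, 100uM IBMX, 25uM Ro-20-1724) added; 0.5hr RT; d2-cAMP and anti-cAMP-cryptate added; 1hr RT; 665/615 nm read.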

The target in assay [14] is D(2) dopamine receptor (Homo sapiens) (UniProt P14416). Nature of the assay: Dopamine D2 receptor (DRD2) small molecule agonists, cell-based qHTS assay (AID 1963594). Further: nearly all actives have a fitted effect of over 35% in size. Further: potency means the concentration at half of the fitted maximal effect. The essentials: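 HEK293 cells stably expressing human DRD2, pre-treated with PDE inhibitor Ro20-1724 (0.1 mM final) and compound 10 min at room temperature, then stimulated with NKH477 (200nM […]) for 30 min. cAMP read by HTRF (665/620 nm).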
Sequence of D(2) dopamine receptor (Homo sapiens) (P14416 whole entry, looked up): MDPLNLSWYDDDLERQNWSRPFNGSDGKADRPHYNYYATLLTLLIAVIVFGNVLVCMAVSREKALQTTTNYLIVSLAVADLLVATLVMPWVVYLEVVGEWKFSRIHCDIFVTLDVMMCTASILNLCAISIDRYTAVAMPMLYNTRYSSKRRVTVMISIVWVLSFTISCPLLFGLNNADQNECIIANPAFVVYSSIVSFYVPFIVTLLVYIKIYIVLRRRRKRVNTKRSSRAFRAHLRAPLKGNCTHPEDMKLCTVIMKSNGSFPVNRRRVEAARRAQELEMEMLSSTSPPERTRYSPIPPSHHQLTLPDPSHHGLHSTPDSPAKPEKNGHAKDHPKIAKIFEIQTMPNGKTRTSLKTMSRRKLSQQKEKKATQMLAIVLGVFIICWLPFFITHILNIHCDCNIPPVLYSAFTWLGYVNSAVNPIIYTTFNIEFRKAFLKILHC

Assay [15] has the same target. Nature of the assay: Dopamine D2 receptor (DRD2) small molecule antagonists, cell-based qHTS assay (AID 1963595; active means well fitted inhibition curve with a large enough effect in the signal ratio in the repeat runs, with a control signal flat; the % refers to the signal ratio). Summed up:
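Stable D2 receptor HEK293 line, 24 h after seeding. Compound preincubated 10 min, then quinpirole (12 nM) with forskolin analogue NKH477 (200 nM), 30 min, room temperature. Detection by time-resolved FRET of cAMP.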

Assay [16] is described as follows: p53 small molecule agonists, cell-based qHTS assay with human liver microsomes (AID 1963577). The essentials: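 Cells carrying a p53-responsive bla reporter were rested 5 h (37 C, 5% CO2) before compound transfer. Human liver microsomes plus NADPH, 0.5 mg/mL final apiece, supplied metabolism during the 16 h 37 C exposure.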
A short description of assay [17]: cAMP Responsive Elements (CRE) small molecule agonists, cell-based qHTS assay (AID 1963590). The essentials: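 A CRE-responsive beta-lactamase reporter in HEK 293T cells was used. Treatment ran 3 h at 37 C; detection used LiveBLAzer B/G FRET substrate for 2 h at room temperature.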
Assay [18] is described as follows: cAMP Responsive Elements (CRE) small molecule antagonists, cell-based qHTS assay (AID 1963591; active means well fitted inhibition curve with a large enough effect in the signal ratio in the repeat runs, not every such curve was filed as active; the % refers to the signal ratio). Summed up: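 HEK293T cells carrying a CRE-driven beta-lactamase reporter receive compound and NKH477 (0.25 uM final) for 3 h. Fluorescence from LiveBLAzer B/G FRET substrate is read after 2 h at room temperature.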
In assay [19] the target is Beta-2 adrenergic receptor (Homo sapiens) (UniProt P07550). Nature of the assay: Adrenergic beta2 receptor (ADRB2) small molecule agonists, cell-based qHTS assay (AID 1963593).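 Further: CHO cells stably overexpressing human ADRB2.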 The essentials:
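CHO cells stably over-expressing ADRB2 were plated overnight at 37C, then dosed with compounds plus a stimulation mix containing 100uM IBMX and 25uM Ro-20-1724 for 0.5hr at room temperature. cAMP was measured by HTRF competition, 1hr.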

The nature of assay [20]: p53 small molecule agonists, cell-based qHTS assay with rat liver microsomes (AID 1963578). Summed up: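 Fluorescence from a beta-lactamase reporter under a p53 response element was measured after cells had been incubated 16 h at 37 C with test compound and rat liver microsomes plus NADPH (0.5 mg/mL final each).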

This note sets out measurements from PubChem BioAssay (Tox21).

Values without a mark were called inactive. Records with an inconclusive call do not appear. The source made the active and inactive calls. Unless noted, the call rests on the fitted dose curve.

Sequence of KiSS-1 receptor (Homo sapiens) (Q969F8 whole entry, looked up): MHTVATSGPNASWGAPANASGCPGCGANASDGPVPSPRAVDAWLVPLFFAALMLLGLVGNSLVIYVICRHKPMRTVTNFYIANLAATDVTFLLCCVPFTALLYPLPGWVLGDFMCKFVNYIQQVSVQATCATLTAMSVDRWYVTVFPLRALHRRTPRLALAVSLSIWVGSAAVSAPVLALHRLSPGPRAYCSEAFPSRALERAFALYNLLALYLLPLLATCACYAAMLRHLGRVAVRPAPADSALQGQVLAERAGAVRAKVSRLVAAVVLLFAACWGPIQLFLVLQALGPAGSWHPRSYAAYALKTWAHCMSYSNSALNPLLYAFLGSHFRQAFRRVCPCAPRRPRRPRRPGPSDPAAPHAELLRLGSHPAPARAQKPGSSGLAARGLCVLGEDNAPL
Sequence of 5-hydroxytryptamine receptor 2A (Homo sapiens) (P28223 whole entry, looked up): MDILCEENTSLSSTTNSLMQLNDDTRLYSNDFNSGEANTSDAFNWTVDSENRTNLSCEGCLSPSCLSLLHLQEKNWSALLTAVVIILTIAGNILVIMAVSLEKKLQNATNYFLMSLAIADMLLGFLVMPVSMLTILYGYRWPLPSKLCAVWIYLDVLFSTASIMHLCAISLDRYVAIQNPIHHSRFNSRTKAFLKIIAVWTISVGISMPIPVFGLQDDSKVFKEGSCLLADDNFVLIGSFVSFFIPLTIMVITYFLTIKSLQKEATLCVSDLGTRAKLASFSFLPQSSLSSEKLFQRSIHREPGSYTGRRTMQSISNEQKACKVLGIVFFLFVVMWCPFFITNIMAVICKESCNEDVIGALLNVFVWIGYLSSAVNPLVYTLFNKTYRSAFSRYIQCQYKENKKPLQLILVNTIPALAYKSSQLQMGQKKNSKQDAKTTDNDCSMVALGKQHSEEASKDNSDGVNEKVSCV
Sequence of Beta-2 adrenergic receptor (Homo sapiens) (P07550 whole entry, looked up): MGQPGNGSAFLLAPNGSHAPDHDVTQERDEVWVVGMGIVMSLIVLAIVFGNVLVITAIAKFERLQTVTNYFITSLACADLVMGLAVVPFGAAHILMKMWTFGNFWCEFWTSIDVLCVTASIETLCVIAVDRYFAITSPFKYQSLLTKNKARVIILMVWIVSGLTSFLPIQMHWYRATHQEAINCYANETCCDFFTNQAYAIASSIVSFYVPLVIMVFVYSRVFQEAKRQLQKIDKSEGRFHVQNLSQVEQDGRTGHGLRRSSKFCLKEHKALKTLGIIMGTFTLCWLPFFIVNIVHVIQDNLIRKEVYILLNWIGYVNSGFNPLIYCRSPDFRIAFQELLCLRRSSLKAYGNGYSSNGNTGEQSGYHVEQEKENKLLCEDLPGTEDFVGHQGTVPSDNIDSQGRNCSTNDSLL
Sequence of Gonadotropin-releasing hormone receptor (Homo sapiens) (P30968 whole entry, looked up): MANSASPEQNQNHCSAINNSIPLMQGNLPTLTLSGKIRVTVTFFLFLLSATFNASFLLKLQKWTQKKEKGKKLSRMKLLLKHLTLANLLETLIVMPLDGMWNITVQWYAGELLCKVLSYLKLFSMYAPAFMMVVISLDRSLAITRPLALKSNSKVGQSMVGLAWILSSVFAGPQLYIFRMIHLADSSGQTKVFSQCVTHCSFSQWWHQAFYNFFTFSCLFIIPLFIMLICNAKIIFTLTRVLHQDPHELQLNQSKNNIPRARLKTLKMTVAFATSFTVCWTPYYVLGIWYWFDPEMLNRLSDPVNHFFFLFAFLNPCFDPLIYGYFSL

On to `O=C(O)c1ccc(-n2nc(-c3ccccc3O)nc2-c2ccccc2O)cc1`, for which the Potency entry in [1], in [2], in assay [3], in assay [4], in assay [5] and in assay [6] was “inactive” in each case. For the same compound, the Potency entry in assay [7], in [8], in [9], in assay [10], in [11] and in [12] was “inactive” throughout. Moreover, the Potency result in [13] and in [15] was “inactive” in each case. Besides, the Potency in assay [14] was 11.2 µM (active).

As for `CCCn1cc[n+](C)c1C`, the Potency entry in [1], in [2], in assay [3], in [4], in assay [16] and in [5] was “inactive” in each case. The Potency entry in [6], in assay [8], in assay [9], in [10], in assay [11] and in assay [12] was “inactive” throughout. Besides, the Potency result in assay [17], in assay [18], in [13], in assay [19], in assay [14] and in [15] was “inactive” throughout.

Turning to `C[C@@H]1C[C@H]2[C@@H]3C[C@H](F)C4=CC(=O)C=C[C@]4(C)[C@@]3(F)[C@@H](O)C[C@]2(C)[C@@]1(O)C(=O)CO`, the Potency entry in assay [1], in [2], in assay [3], in assay [4], in assay [5] and in [6] was “inactive” throughout. The Potency result in assay [7], in assay [9], in [10], in assay [11], in assay [12] and in assay [17] was “inactive” throughout. Moreover, the Potency entry in [18], in [13], in assay [14] and in assay [15] was “inactive” in each case.

Take `Cc1c(-c2cccnc2)c2ccccc2n1CCCCC(=O)O`: the Potency entry in assay [1], in assay [2], in assay [3], in assay [4], in assay [20] and in assay [5] was “inactive” each time. In addition, the Potency result in [6], in assay [8], in assay [10], in assay [11], in assay [12] and in [14] was “inactive” in each case.

With `Cn1cc(C(=O)[C@@H]2CCc3nc[nH]c3C2)c2ccccc21`, the Potency result in assay [1], in assay [2], in [3], in [4], in assay [5] and in [6] was “inactive” in each case. The Potency entry in [7], in assay [9], in [10], in assay [11], in assay [12] and in [17] was “inactive” each time. In addition, the Potency result in assay [18], in assay [13], in assay [14] and in assay [15] was “inactive” each time.

For `CC1(C)C(=O)N(Br)C(=O)N1Br`, the Potency result in assay [1], in [2], in [3], in [4], in assay [20] and in assay [5] was “inactive” throughout. The Potency result in assay [6], in assay [7], in assay [8], in [10], in assay [11] and in assay [12] was “inactive” in each case. For the same compound, the Potency entry in assay [17], in assay [18], in assay [13] and in assay [15] was “inactive” in each case.

Take `NC(=O)N1C(=O)C(C(=O)c2cc(Cl)cs2)c2cc(F)c(Cl)cc21` (stereo unspecified): the Potency in assay [1] is 24.3 µM (active). In addition, the Potency result in assay [2], in assay [3], in [4], in assay [20], in assay [5] and in assay [6] was “inactive” throughout. The Potency entry in [7], in assay [9], in assay [12], in assay [14] and in assay [15] was “inactive” each time.

In the case of `O=[N+]([O-])c1ccc2ncccc2c1`, the Potency entry in assay [1], in assay [2], in assay [3], in assay [4], in assay [20] and in [5] was “inactive” in each case. Besides, the Potency result in assay [6], in assay [7], in assay [9], in [10], in assay [11] and in [12] was “inactive” in each case. Also, the Potency entry in assay [17], in assay [13], in [14] and in assay [15] was “inactive” throughout.
